Experimental data: PubChem BioAssay
Active and inactive are the calls of the source.

Assays:
[1] = target: Albumin (Bos taurus) (UniProt P02769); assay: bovine serum albumin binders on microarray, profiling panel, artefact control for SMM control protein annotation, biochemical, small-molecule microarray, Alexa647 label, 635/667 nm fluorescence (AID 1118); details: BSA-A647 binding, fluorescence 635 nm, higher = more signal;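 also: score merges 667 nm emission intensity and signal-to-noise per printed compound spot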
[2] = small-molecule microarray binders of probe aXIP, primary screen, biochemical, NeuroSMM set, 635/667 nm fluorescence (AID 1119); details: higher = more signal, called active from +8 up or from −8 down;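 also: probe is the protein aXip251-270 applied at 1 µg/mL to compound-printed slides; binding of probe to printed compounds measured as 667 nm fluorescence plus signal to noise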
[3] = small-molecule binders of probe aNOTCH3, primary screen, biochemical, small-molecule microarray, 635/667 nm fluorescence (AID 1120); details: higher = more signal;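 also: probe is a biotin-tagged antibody raised against NOTCH3 rather than NOTCH3 protein; score merges spot fluorescence near 667 nm with spot signal to noise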
[4] = small-molecule binders of probe aNOTCH2, primary screen, biochemical, small-molecule microarray, 635/667 nm fluorescence (AID 1121); details: higher = more signal;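 also: score merges feature fluorescence read at 667 nm with its signal to noise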
[5] = target: Carbonic anhydrase 2 (Homo sapiens) (UniProt P00918); assay: CAII small-molecule binders, profiling panel, biochemical, small-molecule microarray, Alexa647-labelled CAII (AID 1122); details: CAII-A647 binding fluorescence, higher = more signal
[6] = COS7 lysate on small-molecule microarray, probe aHis, 635 nm (AID 1123); details: COS7 cell lysate, fluorescence, higher = more signal;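 also: z-score combines 667nm fluorescence intensity with signal-to-noise per printed compound spot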
[7] = compound binding in COS7 lysate, probe aLAP1, primary screen, cell lysate, small-molecule microarray (AID 1124); details: probe aLAP1, fluorescence, higher = more signal;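 also: lysate comes from COS7 cells expressing LAP1 and is applied at 0.3 µg/mL; score merges spot fluorescence near 667 nm with signal-to-noise over triplicate slides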
[8] = test system: Sam68 (KHDRBS1); assay: Sam68 small-molecule binders, primary screen, biochemical, small-molecule microarray, 635 nm fluorescence (AID 1125); details: small-molecule microarray binding, higher = more signal;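 also: score merges 667 nm channel intensity with signal to noise over triplicate slides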
[9] = test system: Chordin-like protein 2 (CHRDL2); assay: CHRDL2 small-molecule binders, primary screen, biochemical, small-molecule microarray, 635 nm fluorescence (AID 1126); details: small-molecule microarray binding, fluorescence 635 nm; higher = more signal;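 also: printed compound slides probed with Chrdl2 protein at 4 µg/mL for 1 h at 4 C; score merges 667 nm emission intensity with signal to noise over three replicate slides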
[10] = target: Concanavalin-A (Canavalia ensiformis) (UniProt P02866); assay: ConA small-molecule binders, primary screen, artefact control for SMM control protein annotation, biochemical, small-molecule microarray, Alexa647 label, 635 nm (AID 1127); details: ConA-A647 binding fluorescence, higher = more signal;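 also: z combines 667 nm emission intensity with signal-to-noise across three replicate slides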
Concanavalin-A (Canavalia ensiformis), sequence (P02866 whole entry, looked up): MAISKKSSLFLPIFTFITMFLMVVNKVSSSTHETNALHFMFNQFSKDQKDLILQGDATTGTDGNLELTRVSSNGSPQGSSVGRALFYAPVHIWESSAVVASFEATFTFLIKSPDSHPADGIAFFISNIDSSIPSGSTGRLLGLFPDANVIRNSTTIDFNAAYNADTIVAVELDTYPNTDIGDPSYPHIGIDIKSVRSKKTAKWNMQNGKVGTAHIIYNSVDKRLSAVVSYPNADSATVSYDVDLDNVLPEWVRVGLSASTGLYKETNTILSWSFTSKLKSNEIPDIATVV

Albumin (Bos taurus), sequence (P02769 whole entry, looked up): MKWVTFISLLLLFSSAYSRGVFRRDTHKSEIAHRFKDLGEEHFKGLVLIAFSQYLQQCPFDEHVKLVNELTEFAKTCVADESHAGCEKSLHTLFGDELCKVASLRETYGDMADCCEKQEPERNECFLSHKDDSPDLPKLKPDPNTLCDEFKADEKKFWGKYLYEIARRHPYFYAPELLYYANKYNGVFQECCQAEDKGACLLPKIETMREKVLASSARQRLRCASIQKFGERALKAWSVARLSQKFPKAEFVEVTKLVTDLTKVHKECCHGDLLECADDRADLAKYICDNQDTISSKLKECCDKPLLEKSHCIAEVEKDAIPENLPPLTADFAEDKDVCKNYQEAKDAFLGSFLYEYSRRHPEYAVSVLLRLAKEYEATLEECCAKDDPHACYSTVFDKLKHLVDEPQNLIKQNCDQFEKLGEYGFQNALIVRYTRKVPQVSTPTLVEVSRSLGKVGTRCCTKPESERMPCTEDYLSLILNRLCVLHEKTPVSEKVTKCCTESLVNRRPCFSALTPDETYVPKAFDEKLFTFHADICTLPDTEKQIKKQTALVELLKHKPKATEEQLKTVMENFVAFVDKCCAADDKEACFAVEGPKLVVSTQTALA

SMILES | composite z-score [1] | composite Z-score [2] | composite z-score [3] | composite z-score [4] | composite z-score [5] | composite z-score [6] | composite z-score [7] | composite z-score [8] | composite z-score [9] | composite z-score [10]
CCOC(=O)C[C@H]1[C@H](OC(=O)Cc2ccc3c(c2)OCO3)[C@@H](NC(=O)C2CCCCC2)c2cc(OCCCO)ccc2N1C(=O)Cc1ccc(OC)cc1 | 0.343 | -0.145 (inactive) | 0.369 | -0.0993 | 0.231 | 0.557 | 0.366 | 1.15 | 0.107 | 0.343
C=C[C@@H](COC(C)=O)N(Cc1ccccc1[N+](=O)[O-])S(=O)(=O)c1ccc(Br)cc1 | 0.138 | 1.55 (inactive) | 0.122 | 0.181 | 0.659 | -0.0383 | 0.343 | 0.92 | 1.32 | 0.602
COC(=O)[C@]1(Cc2ccccc2N=[N+]=[N-])N=C(c2ccc(OCCCO)cc2)O[C@@H]1c1ccccc1N=[N+]=[N-] | 0.308 | -0.47 (inactive) | -0.0976 | -0.148 | 0.595 | 0.794 | 0.405 | -0.255 | -0.153 | 0.725
CC(C)C(=C=CC[C@@H](O)c1ccccc1OCCO)C[C@@H](O)c1ccccn1 | 0.0682 | -0.776 (inactive) | -0.0847 | -0.111 | 0.738 | 0.287 | -0.0744 | 0.95 | -0.0374 | 0.451
CC(C)c1ccc(NN2C(C(O)c3c(F)cccc3Cl)C=CC3C(=O)N(c4ccccc4)C(=O)C32)cc1 (stereo not given) | 0.913 | -0.193 (inactive) | 0.704 | 0.395 | 0.187 | 2.26 | 0.584 | 1.14 | -0.297 | 1.11
CCCCC=C[C@@H](NC(=O)c1ccco1)c1ccccc1 | 0.844 | -0.474 (inactive) | -0.0947 | -0.0419 | -0.406 | 0.0455 | -0.358 | -0.708 | -0.134 | 1.01
C=CCOC(=O)[C@@H]1[C@H]2C(=O)O[C@H](c3ccccc3)[C@H](c3ccccc3)N2[C@H](c2ccc(OCCOC(=O)[C@@H]3C[C@@H]4C(=O)N[C@@H](Cc5ccccc5)C(=O)N4[C@@H]3c3cccc(OCCO)c3)cc2)[C@@]12C(=O)Nc1ccc(I)cc12 | -0.912 | -0.292 (inactive) | -0.0328 | -0.0389 | 0.537 | 1.1 | 0.283 | 1.31 | 1.11 | 0.795
CCCN1C(=O)[C@]2(COC(c3ccc(OCCCO)cc3)=N2)Cc2ccccc21 | 0.0531 | 0.305 (inactive) | -0.0026 | -0.0009 | 0.64 | 1.93 | -0.218 | 1.11 | -0.125 | 1.13
[N-]=[N+]=NCc1ccccc1C[C@@]1(C(=O)NCC(O)CO)N=C(c2ccc(OCCCO)cc2)O[C@@H]1c1ccccc1CN=[N+]=[N-] (stereo not given in full) | 1.01 | -0.082 (inactive) | 0.319 | -0.0335 | 0.546 | 3.29 | -0.0011 | 1.29 | -0.257 | 1.1
CC(C)(C)N1CC=CC23O[C@@H]4C=CCOC(=O)[C@@H]4[C@H]2C(=O)N(CCCCCO)[C@@H]3C1=O (stereo not given in full) | 0.485 | 1.1 (inactive) | -0.406 | -0.229 | 0.82 | 0.121 | 1.25 | -0.87 | -0.612 | -2.63
COc1ccc(C#Cc2ccc3c(c2)[C@]2(C(=O)N3)[C@H](c3ccc(O)cc3)N3[C@H](c4ccccc4)[C@H](c4ccccc4)OC(=O)[C@H]3[C@@H]2C(=O)NC[C@H](O)c2ccccc2)cc1 | 0.363 | -0.118 (inactive) | 0.0319 | -0.189 | 0.295 | 2.78 | 0.0766 | 0.81 | 0.0813 | 1.17
N#Cc1ccc(NN2C(C(O)c3ccc([N+](=O)[O-])cc3)C=CC3C(=O)N(c4ccccc4)C(=O)C32)cc1 (stereo not given) | 0.552 | 0.156 (inactive) | 0.0847 | 0.181 | 0.758 | 2.75 | 0.833 | 1.3 | 0.0881 | 0.647
O=C(CS)NCCCCCCNC(=O)[C@H]1C[C@H]2C(=O)NCC(=O)N2[C@H]1c1ccc(O)cc1 | -0.523 | 0.131 (inactive) | -0.25 | -0.14 | 0.696 | 0.677 | 0.621 | -0.272 | 0.129 | 0.336
[N-]=[N+]=NCc1ccccc1C[C@]1(C(=O)O)N=C(c2ccc(OCCCO)cc2)O[C@H]1c1ccccc1 | 0.954 | -0.37 (inactive) | -0.0414 | -0.0633 | 0.685 | 1.79 | 0.249 | 0.52 | -0.741 | 1.11
CCCC[C@@H]1C[C@H]1[C@@H](NC(=O)c1ccc(-c2ccccc2)cc1)c1ccc(-c2ccccc2)cc1 | -0.0732 | -0.254 (inactive) | -0.0072 | -0.0795 | 0.0853 | 0.468 | -0.113 | 0.287 | 1.42 | -0.142
O=C1C2C=CC(C(O)c3cccs3)N(Nc3ccccc3F)C2C(=O)N1c1ccccc1 (stereo not given) | 0.512 | -0.413 (inactive) | -0.0728 | -0.181 | 0.419 | 1.55 | 0.118 | 0.794 | -0.399 | 0.653

SMILES | composite z-score [1] | composite Z-score [2] | composite z-score [3] | composite z-score [4] | composite z-score [5] | composite z-score [6] | composite z-score [7] | composite z-score [8] | composite z-score [9] | composite z-score [10]
CO[C@H]1O[C@H](CO)[C@@H](OC(=O)Nc2ccc3c(c2)OCO3)[C@H](OC(=O)Nc2ccccc2)[C@H]1OC(=O)Nc1ccccc1 | -0.21 | 0.118 (inactive) | 0.0773 | -0.102 | 0.406 | 2.04 | 0.637 | 1.19 | 0.261 | 0.143
COc1cc(CO)ccc1OC(C)=O | 0.344 | 0.151 (inactive) | 0.262 | 0.0275 | 0.112 | 0.329 | 0.356 | 0.482 | 0.689 | 0.687
O=C(O)[C@@]1(Cc2ccccc2)N=C(c2ccc(OCCCO)cc2)O[C@H]1c1ccccc1 | 0.32 | -0.419 (inactive) | -0.0932 | -0.147 | 0.529 | 1.29 | -0.183 | 0.499 | -1.15 | 0.649
CC(C)(C)OC(=O)CC[C@]1(C(=O)N2CCCCC2)N=C(c2ccc(OCCCO)cc2)O[C@H]1c1ccccc1N=[N+]=[N-] | 0.657 | 2.33 (inactive) | 0.128 | -0.0391 | 0.528 | 2.05 | -0.0995 | 1.25 | -0.292 | 1.19
CC(=CC1CCCCC1)[C@@H](NC(=O)c1ccc(C(F)(F)F)cc1)c1ccc(-c2ccccc2)cc1 | 0.938 | -0.193 (inactive) | -0.0311 | 0.0181 | -0.0824 | -0.261 | -0.223 | -0.946 | -0.371 | -0.0536
COc1ccc(C(O)C2C=CC3C(=O)N(C)C(=O)C3N2Nc2ccccc2)cc1OCc1ccccc1 (stereo not given) | 0.878 | 0.0582 (inactive) | -0.0714 | -0.0128 | 0.754 | 1.67 | -0.142 | 1.28 | -0.0441 | 0.949
COc1ccc(C#Cc2ccc3c(c2)[C@]2(C(=O)N3)[C@H](C(=O)NC[C@H](O)c3ccccc3)[C@H]3C(=O)O[C@H](c4ccccc4)[C@H](c4ccccc4)N3[C@@H]2c2ccc(OCCO)cc2)cc1 | 0.265 | 0.53 (inactive) | 0.196 | -0.125 | 0.357 | 1.97 | 0.635 | 1.33 | 0.473 | 1.17
COc1ccc(C#Cc2ccc3c(c2)[C@]2(C(=O)N3)[C@H](C(=O)NC[C@H](O)c3ccccc3)[C@H]3C(=O)O[C@H](c4ccccc4)[C@H](c4ccccc4)N3[C@@H]2c2ccccc2OCCO)cc1 | 0.566 | 0.29 (inactive) | 0.175 | -0.0157 | 0.575 | 1.8 | 1.03 | 1.29 | 0.469 | 1.14
CCOC(=O)[C@H]1C[C@H]2O[C@@]23C[C@H]1C(=O)N1CCCC1[C@@H]3O[Si](C)(C)C(C)(C)C (stereo not given in full) | -0.505 | 0.545 (inactive) | 0.0203 | -0.102 | -0.123 | 0.178 | -0.244 | -0.445 | -0.694 | -1.61
O=C(CCN1CCOCC1)c1cccc(O)c1 | 0.379 | 0.989 (inactive) | 0.324 | 0.0292 | 0.634 | 0.973 | 0.629 | 0.922 | 1.48 | 0.767
CN(C)C(=O)[C@@]1(CCC(=O)OC(C)(C)C)N=C(c2ccc(OCCCO)cc2)O[C@H]1c1ccccc1 | 0.955 | 0.58 (inactive) | 0.519 | -0.0125 | 0.842 | 3.16 | 0.55 | 0.926 | -0.719 | 0.683
CCCCC=C[C@@H](NC(=O)c1cccs1)c1ccccc1 | 0.84 | -0.544 (inactive) | 0.0435 | -0.0116 | 0.251 | 1.35 | 0.369 | 0.839 | -0.406 | 0.499
Cc1ccc(S[C@]2(C(=O)NCCN3CCOCC3)CC(=O)N(Cc3cc(C(F)(F)F)cc(C(F)(F)F)c3)[C@@H]2c2ccc(CO)cc2I)cc1 | 0.59 | -1.18 (inactive) | -0.214 | -0.164 | 0.661 | 0.373 | -0.0586 | 0.134 | -1.16 | -0.13
COc1c(C)cc(-c2cc3c(c(-c4ccc(Oc5ccccc5)cc4)n2)[Si](C(C)C)(C(C)C)OC3)cc1C | -0.237 | -0.591 (inactive) | 0.0208 | 0.0016 | -0.229 | -0.202 | 0.151 | -1.07 | -0.206 | -0.52
COCC1=C2[C@@H](CCc3ccccc3)OB(O)C[C@@H]2[C@@H]2C(=O)N(Cc3ccccc3)C(=O)[C@@H]2C1 | 0.818 | -0.524 (inactive) | -0.102 | -0.14 | 0.404 | 0.532 | -0.0804 | -0.42 | 0.137 | -0.777
